Usually inhibition stands for how much of the control response was suppressed.

A number with no mark means an inactive call. How the calls were made is not given here.

These results are taken from PubChem BioAssay AID1026 (Columbia University Molecular Screening Center, 2008).

In this experiment the target is Bifunctional epoxide hydrolase 2 (Homo sapiens) (UniProt P34913). Briefly: sEH inhibitor concentration-response potency, dose response, biochemical, human sEH, fluorescence, Infinite200 (AID 1026). As to conditions: recombinant human sEH, fluorogenic substrate, at 0.2 µM, stronger effect = higher value.
Chain of Bifunctional epoxide hydrolase 2 (Homo sapiens) (P34913 whole entry, looked up): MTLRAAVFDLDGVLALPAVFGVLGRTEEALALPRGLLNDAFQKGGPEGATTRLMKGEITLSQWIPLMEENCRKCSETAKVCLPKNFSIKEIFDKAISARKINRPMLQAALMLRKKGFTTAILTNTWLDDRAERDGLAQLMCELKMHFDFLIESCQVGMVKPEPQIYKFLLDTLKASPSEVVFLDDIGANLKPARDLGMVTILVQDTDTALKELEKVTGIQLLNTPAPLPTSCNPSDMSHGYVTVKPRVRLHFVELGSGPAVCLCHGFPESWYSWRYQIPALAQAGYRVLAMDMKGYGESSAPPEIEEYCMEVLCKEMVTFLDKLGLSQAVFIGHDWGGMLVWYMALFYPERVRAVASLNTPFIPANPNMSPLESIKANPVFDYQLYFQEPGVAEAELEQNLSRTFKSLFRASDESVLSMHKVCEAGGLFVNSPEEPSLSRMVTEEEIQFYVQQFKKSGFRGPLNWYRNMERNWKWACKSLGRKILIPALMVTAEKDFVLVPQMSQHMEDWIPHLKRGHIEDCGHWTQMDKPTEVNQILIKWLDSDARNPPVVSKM

On to `CC(Cc1ccccc1)NC(=O)NC(C)Cc1ccccc1` (stereo unspecified), for which the inhibition is 71.6%.
